# HPGD block: qHTS Assay for Inhibitors of HPGD (15-Hydroxyprostaglandin Dehydrogenase); hit rate 4.3% among 150,000; purified HPGD, NADH fluorescence kinetic, PGE2 substrate; AID 894, 2007; Potency, µM, for inactives: at the top dose activity change, negative = inhibition, usual class: inhibitors; active = well fitted inhibition curve with a large enough effect, not every such curve was filed as active; inconclusive = small, poorly fitted or top-dose-only effect, or another doubt; inactive = no such curve, though single readings can be large or run the other way; also: potency is read from the fitted curve at half-maximal effect; % is scaled to controls: 0 for no effect and ±100 for the full control effect
# Target sequence (P15428 whole entry, looked up): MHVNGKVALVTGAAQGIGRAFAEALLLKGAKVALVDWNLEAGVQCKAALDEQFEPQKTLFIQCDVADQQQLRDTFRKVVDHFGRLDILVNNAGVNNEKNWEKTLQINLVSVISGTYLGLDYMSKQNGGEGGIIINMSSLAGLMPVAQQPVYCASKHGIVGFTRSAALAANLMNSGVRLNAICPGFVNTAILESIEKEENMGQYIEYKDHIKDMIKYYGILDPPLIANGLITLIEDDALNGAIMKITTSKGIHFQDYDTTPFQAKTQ
#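 20 nM HPGD preincubated 15 min at room temperature with compound in 50 mM Tris-HCl pH 8, 0.01% Tween 20. Started with 1 mM NAD+ and 30 uM prostaglandin E2; NADH fluorescence (360/450 nm) read 5 times over 30-s intervals, last minus first.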
# IMPase Li cell: qHTS Assay for Identifying the Cell-Membrane Permeable IMPase Inhibitors: Potentiation with Lithium; CHO-M1 cells, IP1 TR-FRET (IP-One), carbachol + lithium; hit rate 0.35% among 210,000; Potency, µM (doses to about 59.4 µM), without a hit: at the highest dose activity, negative = IMPase inhibition, actives largely listed as inhibitors; AID 1457, 2008;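 also: IP1 builds up when IMPase is blocked and the TR-FRET signal falls; potency is read from the fitted curve at half-maximal effect; plate controls were basal vehicle for no effect and high inhibitor control for full effect; nearly all actives have a fitted effect of over 50% in size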
#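 CHO cells stably expressing M1 receptor (2000/well) were cultured 16–30 h, then exposed to compounds with a small lithium addition for 30 min at 37C. IP1 was measured by TR-FRET competition; AC50 from Hill fits.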
# HttQ103 aggreg: qHTS Multiplex Assay to Identify Dual Action Probes in a Cell Model of Huntington: Aggregate Formation (GFP); PC12 HttQ103-GFP aggregates, Acumen cytometry, 40 h; Potency, µM (highest dose often 46.1 µM), without a hit: top-dose activity change, negative = inhibition, hits mostly inhibitors; hit rate 1.1% among 220,000; AID 1688, 2009; also: potency is read from the fitted curve at half-maximal effect; % is scaled to controls: 0 for no effect and ±100 for the full control effect; nearly all actives have a fitted effect of over 60% in size
#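 Compounds (qHTS titration) were added to PC12 cells expressing an ecdysone-driven HTT exon 1 Q103–GFP fusion after induction with 100 nM tebufenozide. Aggregate formation was measured as GFP objects in cell lysates.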
# ALDH1A1 inh: qHTS Assay for Inhibitors of Aldehyde Dehydrogenase 1 (ALDH1A1); Aldehyde dehydrogenase 1A1 (Homo sapiens), P00352; Purified ALDH1A1, NADH fluorescence, propionaldehyde substrate; Potency, µM (top dose mostly 75.3 µM), without a hit: at the highest dose activity, negative = inhibition, actives largely listed as inhibitors; hit rate 7.3% among 220,000; AID 1030, 2008; active = well fitted inhibition curve with a large enough effect, not every such curve was filed as active; inconclusive = small, poorly fitted or top-dose-only effect, or another doubt; inactive = no such curve, though single readings can be large or run the other way;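 also: potency is read from the fitted curve at half-maximal effect; plate controls were no enzyme wells and a reference inhibitor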
# HTT ATP protect: qHTS Multiplex Assay to Identify Dual Action Probes in a Cell Model of Huntington: Cytoprotection (ATP); hit rate 0.14% among 230,000; PC12 HTT-Q103 induced, cytoprotection, ATP luminescence, 40 h; AID 1471, 2008; Potency, µM (highest dose often 56.4 µM), for inactives: cytoprotection (ATP increase), usual class: activators; also: potency is read from the fitted curve at half-maximal effect; % of control where 0% means no effect; nearly all actives have a fitted effect of over 45% in size
#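 Compounds added alongside 100 nM tebufenozide, which induces toxic Q103 huntingtin exon 1-GFP in stable PC12 cells; surviving cells quantified by luminescent ATP measurement. Medium: phenol red-free DMEM, 5% equine and 5% calf serum.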
# IMPase cell inh: qHTS Assay for Identifying the Cell-Membrane Permeable IMPase Inhibitors; 120,000 tested, under 10 active; CHO-M1 cells, IP1 accumulation, HTRF TR-FRET ratio; AID 901, 2007; inhibition (IP1 accumulation), % at 46.1 µM; active = well fitted curve in the direction sought with a large enough effect in the signal ratio, not every such curve was filed as active; inconclusive = small, poorly fitted or top-dose-only effect, or a change in a side signal; inactive = no such curve, though single readings can be large or run the other way; the % refers to the signal ratio;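 also: cells stimulated with carbachol in lithium chloride buffer; plate controls were DMSO basal wells for no effect and reference inhibitor wells for full effect; higher means more IMPase inhibition seen as more IP1 and lower FRET ratio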
# Target sequence (P97697 whole entry, looked up): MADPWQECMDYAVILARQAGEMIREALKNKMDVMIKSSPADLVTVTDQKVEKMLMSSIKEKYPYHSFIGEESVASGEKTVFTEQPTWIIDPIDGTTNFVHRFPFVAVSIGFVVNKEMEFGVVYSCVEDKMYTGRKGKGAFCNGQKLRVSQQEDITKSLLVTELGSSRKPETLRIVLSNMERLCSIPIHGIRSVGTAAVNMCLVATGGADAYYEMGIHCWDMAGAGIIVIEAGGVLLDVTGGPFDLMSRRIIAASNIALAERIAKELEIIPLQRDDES
#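 In this qHTS, compounds (final up to 46 uM) act on CHO-M1 cells that are then activated through the M1 receptor with carbachol, in pH 7.4 buffer containing 50 mM LiCl, for 30 min. IP1 accumulation is quantified by the IP-One immunoassay.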
# Active calls of the source: *; ? = inconclusive; / = no result given; [ ] = another dose, or the depositor's remark. Sampled rows, rich in hits. Any-hit rate of the full collection: about 9.4%. Unless noted, calls follow the shape of the dose curve; as a rule, active = well fitted curve in the direction sought with a large enough effect; inconclusive = small, poorly fitted or top-dose-only effect, or another doubt; inactive = no such curve, though single readings can be large; an effect the other way counts as inactive or inconclusive.
SMILES,HPGD block,IMPase Li cell,HttQ103 aggreg,ALDH1A1 inh,HTT ATP protect,IMPase cell inh
COc1ccccc1N1CCN(C(=O)c2ccc([N+](=O)[O-])s2)CC1,/,/,19%,11%,-12%[10 µM],-3
N#Cc1cccc(-c2nc(Nc3ccccc3)c3ccccc3n2)c1,-14%,?,/,?,-13%,/
COc1cccc(-c2nc(N3CCCC3)c3ccccc3n2)c1O,/,/,-13%[9.22 µM],-4%,-25%[10 µM],/
O=C(CCCN1C(=O)c2cccc3cccc(c23)C1=O)N1CCN(c2ccccc2O)CC1,?,1%,1%,?,11%[10 µM],/
O=C1/C(=C/c2cccnc2)Oc2cc(OS(=O)(=O)c3ccc(Cl)cc3)ccc21,-23%,7%[38.3 µM],-3%[9.22 µM],1.6µM*,-2%,-6
Clc1ccc(CCNC(c2ccc(Cl)cc2)c2nnc(-c3ccccc3)o2)cc1 (stereo not drawn),/,/,/,/,/,6
CN=C(c1ccc(C)cc1)n1c(=S)nc(-c2ccc(C)cc2)n(C)c1=S,/,8%,-10%,?,-53%,/
Cc1cc2oc(=O)cc(-c3ccccc3)c2c(C)c1-c1ccoc1,-6%,11%,/,?,/,/
COc1ccc(NC(=O)CCSc2ccc3ccccc3n2)cc1,-12%,-15%,5%,?,7%[10 µM],/
COc1ccc(/C=N/N=C2/SCC(=O)N2Cc2ccccc2)cc1,/,/,8%[9.22 µM],/,-5%[10 µM],/
Cc1cccc(N2C(=O)CC(SC(=Nc3ccccc3)Nc3ccccc3)C2=O)c1 (stereo not drawn),-10%,4%,3.2µM*,-8%,/,15
CCOC(=O)C1CCCN(C(=O)c2sc3nc(C)nc(N(CC)CC)c3c2C)C1 (stereo not drawn),14µM*,-4%,0%,3%,3%[10 µM],-13
CCCc1cc(C(=O)Nc2sc(C)c(CC)c2C#N)no1,-26%,22%[38.3 µM],-14%,28µM*,20%[10 µM],-6
COc1ccccc1Cn1cccc1C=O,/,5%,-5%[9.22 µM],14µM*,-11%[10 µM],/
O=C(COC(=O)c1ccccn1)Nc1ccccc1Cl,-2%,4%[38.3 µM],-8%,22µM*,-23%[0.074 µM],-1
O=C(NCCN1CCc2ccccc2C1)C1CC(=O)N(C2CCCC2)C1 (stereo not drawn),?,18%[38.3 µM],?,35µM*,10%,6
O=C(NCc1ccc(Cl)cc1)C1CCN(S(=O)(=O)c2cc([N+](=O)[O-])ccc2Cl)CC1,-5%,15%,15%,1.4µM*,-20%[10 µM],1
Cc1ccc(C)c2[nH]c(=O)c(CN(CCN3CCOCC3)Cc3nnnn3CC3CCCO3)cc12 (stereo not drawn),-15%,0%[38.3 µM],8%,?,-15%[10 µM],4
O=C(Oc1ccc2c(c1)OCO2)c1cc2c(s1)CCC2,22µM*,7%[38.3 µM],-15%,-14%,4%,7
CC(=O)[C@]1(O)CC[C@@H]2[C@H]3C[C@@H](C)C4=CC(=O)CC[C@@]4(C)C3[C@@H](O)C[C@]21C (stereo partly drawn),-18%,3%,/,?,/,/
Cc1ccc(C)c(N2CCN(C(=O)Nc3ccc4c(c3)N(C)C(=O)CS4)CC2)c1,/,21%,22µM*,12%,-52%,/
CCN1CCCc2cc(CN(CCN3CCOCC3)C(=S)Nc3ccc(OC)cc3)ccc21,/,?,-16%,?,-59%,/
CCOC(=O)c1cnc2ccc(C)cc2c1Nc1ccc(N(CC)CC)cc1,/,/,/,/,/,19
O=NN(Cc1ccc(Cl)cc1)[C@@H](C(=O)O)c1ccccc1,-9%,-11%,/,0%[13.5 µM],-11%[10 µM],/
O=c1c(-c2ccc(Cl)cc2)nc2cnc(N3CCOCC3)nc2n1C1CC1,-8%,-7%,/,11%,-3%,/
SMILES,HPGD block,IMPase Li cell,HttQ103 aggreg,ALDH1A1 inh,HTT ATP protect,IMPase cell inh
Cn1c(SCC(=O)NCC2CCCO2)nnc1-c1c[nH]c2ccccc12 (stereo not drawn),-7%,4%[38.3 µM],6%,8%,-5%[10 µM],2
c1cc(-n2nnc3cnccc32)ccn1,/,/,-9%[9.22 µM],/,25%[10 µM],/
Cc1ccc(-c2nnc(N3CCN(C(=O)c4ccco4)CC3)c3ccccc23)cc1,-15%,12%[38.3 µM],-33%,14µM*,-20%[0.074 µM],5
Cc1ccc(N(C(=O)CNC(=O)c2ccco2)C(C(=O)NC2CCCC2)c2cccnc2)cc1C (stereo not drawn),-9%,-6%[38.3 µM],16%,5%,5%,?
CCn1nnnc1-c1ccc(OC)c(S(=O)(=O)N2CCCCC2)c1,-5%,4%[38.3 µM],-1%,?,26%,1
Cc1cccn2c(=O)c(/C=C(\C#N)S(=O)(=O)c3ccccc3)c(N3CCC(C(N)=O)CC3)nc12,28µM*,8%[38.3 µM],0%,?,-7%,4
Cc1ccc(NCC(=O)N/N=C/c2cc3ccccc3nc2Cl)cc1,-14%,9%[38.3 µM],22%,10µM*,-32%,?
COC(=O)[C@@H]1C[C@H]2CC[C@H](O)C[C@H]2N1Cc1ccc(N2CCOCC2)cc1,-7%,-17%,/,-9%,-11%,/
CCC1=C2CC[C@H]3C(=O)NC(=O)[C@H]3[C@H]2[C@@]2(C)C(=NCC3CC3)OC(=O)N2C1=O,-10%,-4%,/,5%,-19%,/
O=C1Nc2c(c(=O)[nH]c(=O)n2-c2ccc(Cl)cc2)C1(NS(=O)(=O)c1ccccc1)C(F)(F)F (stereo not drawn),/,/,/,/,/,-6
COc1ccc2ccccc2c1-c1c(OC)ccc2ccccc12,1%,6%,/,9%,-39%,/
CN(C)c1ccnc(Oc2ccc(Cl)cc2)c1C#N,32µM*,18%[38.3 µM],?,25µM*,-51%,11
COc1ccc(-c2ccc(=O)n(CC(=O)Nc3ccc(C(=O)NC4CC4)cc3)n2)cc1OC,16µM*,-5%[38.3 µM],15%,6%,-4%,10
O=C(CCNc1ccc(F)c(Cl)c1)c1ccco1,-7%,2%[38.3 µM],13%,3.5µM*,18%[10 µM],7
CN(C1CCCCC1)S(=O)(=O)c1ccc(NC(=O)c2ccc(Br)o2)cc1,-28%,14%,22µM*,?,1%[10 µM],-2
CC(=O)N1N=C(c2ccccc2)CC1c1cn(Cc2ccccc2)c2ccccc12 (stereo not drawn),-13%,7%,?,28µM*,-12%[10 µM],/
CCN1C(=O)[C@H]2[C@H]3[C@H](O)[C@H](O)C/C(=N/NC(=O)OCc4ccccc4)[C@@H]3CC[C@@H]2C1=O,/,/,/,14%[13.5 µM],-1%[10 µM],/
CCc1cc(-c2n[nH]c(=S)n2CC)cs1,-28%,0%,25%,?,/,/
CCOc1cc([C@@H]2C[C@H]3CN(c4ccccc4)C(=O)[C@]34CCCN24)ccc1OC,/,/,7.1µM*,-15%,-161%,/

# High-throughput results (PubChem)
